Results from the supplement of paper PMC3545927.
This is one part of the list. How many sequences the whole screen found active is unknown.

Biological target: furin, P09958
Assay: furin cleavage Z-score vs untreated control; higher = more cleavage, active = 3.5 or more, inactive = 1 or less, 8 variable residues between constant flanks
Protocol: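 Multiplexed peptide-cDNA fusion cleavage assay. 8-mer variable peptides flanked by constant Cys-Ala (N-term) and Ala-Gly-Asn-Ala-Ser-Ala-Ser-Ala (C-term) and conjugated to a cDNA oligonucleotide were bead-immobilised via the N-terminus. They were treated with purified furin at a 1:10 enzyme:substrate ratio in 50 mM HEPES pH 7.5, 1 mM CaCl2, 100 mM NaCl for 7.5, 15 or 30 min. Released cDNA was counted by next-generation sequencing, and log counts versus no-furin controls were lowess-adjusted and converted to robust Z-scores.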

furin, P09958, sequence (P09958 whole entry): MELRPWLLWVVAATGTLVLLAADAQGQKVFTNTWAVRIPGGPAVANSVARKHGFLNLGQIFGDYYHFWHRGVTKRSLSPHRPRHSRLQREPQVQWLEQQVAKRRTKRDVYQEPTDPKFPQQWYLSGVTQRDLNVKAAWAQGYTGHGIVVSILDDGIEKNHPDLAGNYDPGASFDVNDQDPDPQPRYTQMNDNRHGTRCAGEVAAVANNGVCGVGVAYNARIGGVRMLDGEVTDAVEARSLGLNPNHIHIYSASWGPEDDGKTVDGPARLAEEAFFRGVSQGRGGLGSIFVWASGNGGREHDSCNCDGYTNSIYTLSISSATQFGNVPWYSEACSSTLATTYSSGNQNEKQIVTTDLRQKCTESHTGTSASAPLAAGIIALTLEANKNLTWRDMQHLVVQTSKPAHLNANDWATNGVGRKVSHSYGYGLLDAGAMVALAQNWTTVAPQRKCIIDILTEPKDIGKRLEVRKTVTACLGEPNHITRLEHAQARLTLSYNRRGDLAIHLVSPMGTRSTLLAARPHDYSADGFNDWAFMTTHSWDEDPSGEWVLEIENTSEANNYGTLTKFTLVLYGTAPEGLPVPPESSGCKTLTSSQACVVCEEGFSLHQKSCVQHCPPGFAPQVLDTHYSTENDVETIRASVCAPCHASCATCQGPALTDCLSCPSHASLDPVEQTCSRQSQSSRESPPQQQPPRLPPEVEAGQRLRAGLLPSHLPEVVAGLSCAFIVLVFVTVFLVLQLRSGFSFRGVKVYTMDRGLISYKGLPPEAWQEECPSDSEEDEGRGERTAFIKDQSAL

Row | Sequence | furin cleavage Z-score (7.5 min) | furin cleavage Z-score (15 min) | furin cleavage Z-score (30 min)
1 | CAIKGGRHLIAGNASASA [HC853] | -0.712 (inactive) | -0.368 (inactive) | 0.443 (inactive)
2 | CADGEVVTSTAGNASASA [HC2296] | 0.392 (inactive) | 0.826 (inactive) | -0.278 (inactive)
3 | CAVRLRAYMNAGNASASA [HC929] | 0.615 (inactive) | -1.18 (inactive) | 1.3
4 | CAYKVLVLNPAGNASASA [HC785] | 1.85 | -0.276 (inactive) | -1.39 (inactive)
5 | CARSKKPKGLAGNASASA [FS-3082] | 0.217 (inactive) | -0.722 (inactive) | -1.55 (inactive)
6 | CARSKRDSTYAGNASASA [FS-3169] | 6.51 (active) | 7.64 (active) | 7.09 (active)
7 | CARSKRDPDLAGNASASA [FS-2087] | -0.408 (inactive) | 0.763 (inactive) | 0.503 (inactive)
8 | CARSKRDYTPAGNASASA [FS-1928] | 6.07 (active) | 5.96 (active) | 6.83 (active)
9 | CARSKRPSTDAGNASASA [FS-2606] | -0.273 (inactive) | 0.303 (inactive) | 0.307 (inactive)
10 | CARSKRRWAPAGNASASA [FS-2307] | 0.891 (inactive) | 0.79 (inactive) | 2.12
11 | CARSKRYVHLAGNASASA [FS-2381] | 2.83 | 5.52 (active) | 7.4 (active)
12 | CARSKRDEKLAGNASASA [FS-2810] | 3.32 | 5.67 (active) | 5.15 (active)
13 | CARSGRDSGYAGNASASA [FS-2303] | -0.464 (inactive) | -0.846 (inactive) | -1.58 (inactive)
14 | CAKALGLLQTAGNASASA [HC1026] | -0.0968 (inactive) | 0.32 (inactive) | -1.95 (inactive)
15 | CAEQGMMLAEAGNASASA [HC1020] | 0.411 (inactive) | 0.355 (inactive) | -0.0666 (inactive)
16 | CAGLLRFCALAGNASASA [HC619] | -0.221 (inactive) | -0.963 (inactive) | 0.576 (inactive)
17 | CARIPREVSEAGNASASA [FS-2031] | 7.41 (active) | 8.89 (active) | 7.69 (active)
18 | CARTKRFLSYAGNASASA [FS-2826] | 4.24 (active) | 5.3 (active) | 6.61 (active)
19 | CAVVCCSLSYAGNASASA [HC2045] | 0.285 (inactive) | 2.15 | 0.578 (inactive)
20 | CARGARLVSEAGNASASA [FS-1708] | 0.305 (inactive) | -0.752 (inactive) | 0.671 (inactive)
21 | CARTKRKPSIAGNASASA [FS-2612] | 0.358 (inactive) | -0.0194 (inactive) | 0.82 (inactive)
22 | CARNQRDAWIAGNASASA [FS-2731] | -0.28 (inactive) | -0.224 (inactive) | -0.1 (inactive)
23 | CARTKRNAKIAGNASASA [FS-2384] | 8.15 (active) | 8.32 (active) | 7.88 (active)
24 | CARTKRFVSEAGNASASA [FS-3106] | 7.52 (active) | 9.36 (active) | 7.54 (active)

Row | Sequence | furin cleavage Z-score (7.5 min) | furin cleavage Z-score (15 min) | furin cleavage Z-score (30 min)
25 | CARPWKSVSEAGNASASA [FS-2060] | -0.467 (inactive) | 0.327 (inactive) | 1.73
26 | CARGLDVSVIAGNASASA [HC870] | 1.35 | -0.274 (inactive) | -0.641 (inactive)
27 | CAAPGERPSGAGNASASA [HC912] | -0.474 (inactive) | 0.136 (inactive) | -0.967 (inactive)
28 | CANLVYSTTSAGNASASA [HC1388] | 1.17 | -0.567 (inactive) | 1.86
29 | CATTPCSFSWAGNASASA [HC1887] | -1.16 (inactive) | -1.65 (inactive) | 0.982 (inactive)
30 | CAKVPAAYAAAGNASASA [HC780] | 0.0632 (inactive) | -0.0412 (inactive) | -3.37 (inactive)
31 | CARARRTLGHAGNASASA [FS-1684] | 6.43 (active) | 8.11 (active) | 7.53 (active)
32 | CALTKRLKRHAGNASASA [FS-689] | 12.6 (active) | 12.3 (active) | 9.95 (active)
33 | CARARRTTIYAGNASASA [FS-3151] | -0.153 (inactive) | 1.46 | 4.35 (active)
34 | CARARRDDPHAGNASASA [FS-2888] | 5.71 (active) | 7.99 (active) | 5.78 (active)
35 | CAYTTGPCTPAGNASASA [HC1193] | -1.22 (inactive) | 0.109 (inactive) | -1.36 (inactive)
36 | CALSPGALVVAGNASASA [HC1104] | -0.255 (inactive) | 1.25 | 0.572 (inactive)
37 | CAVVCNSMSYAGNASASA [HC98] | -1.2 (inactive) | 0.223 (inactive) | -0.488 (inactive)
38 | CAEGVFTGLTAGNASASA [HC940] | -0.801 (inactive) | 0.108 (inactive) | -0.239 (inactive)
39 | CAEGVTSTWVAGNASASA [HC2176] | 0.155 (inactive) | -0.512 (inactive) | 0.24 (inactive)
40 | CAGPVIQMYTAGNASASA [HC708] | -1.34 (inactive) | -0.0874 (inactive) | 0.0794 (inactive)
41 | CAEAKRGSSSAGNASASA [FS-2476] | -2.29 (inactive) | -0.0771 (inactive) | 0.074 (inactive)
42 | CARARRTKRHAGNASASA [FS-1255] | 11.2 (active) | 11.8 (active) | 8.26 (active)
43 | CARKQRKKKAAGNASASA [FS-1262] | 0.332 (inactive) | 1.6 | 1.96
44 | CAFSQRRKRRAGNASASA [FS-775] | 6.61 (active) | 5.92 (active) | 6.42 (active)
45 | CALRKRRKRKAGNASASA [FS-1030] | 10.7 (active) | 11.4 (active) | 9.12 (active)
46 | CARSQRRKKAAGNASASA [FS-865] | 4.39 (active) | 4.99 (active) | 5.15 (active)
47 | CARSQPRGRRAGNASASA [HC188] | 4.16 (active) | 5.3 (active) | 4.87 (active)
